Results filed as inconclusive are left out. Active and inactive are the calls of the source. Calls follow the shape of the dose curve; as a rule, active = well fitted cell-killing curve with a large enough effect in the repeat runs; inconclusive = weak or mixed curves; inactive = no such curve, though single readings can be large or run the other way.
Experiment: qHTS assay for identifying genotoxic compounds that show differential cytotoxicity against isogenic chicken DT40 cell lines with known DNA damage response pathways - Rad54/Ku70 mutant cell line (AID 743015); also: nearly all actives have a fitted effect of over 60% in size
Conditions: DT40 Rad54/Ku70 mutant viability, CellTiter-Glo, 40 h; series mostly up to 66.8 µM
Potency is read from the fitted curve at half-maximal effect.

Structure (SMILES) | Potency
C=C1C(=O)O[C@H]2[C@H]1CC/C(C)=C\CC[C@@]1(C)O[C@@H]21 | 4.22 µM (active)
CCCCCCCCCCCCCCCCSCC(COC)COP(=O)([O-])OCC[N+](C)(C)C (configuration not stated) | inactive
OCC(S)CS (configuration not stated) | 8.41 µM (active)
CO[C@H]1C=CO[C@@]2(C)Oc3c(C)c(O)c4c(O)c(c(/C=N/N5CCN(C6CCCC6)CC5)c(O)c4c3C2=O)NC(=O)/C(C)=C\C=C[C@H](C)[C@H](O)[C@@H](C)[C@@H](O)[C@@H](C)[C@H](OC(C)=O)[C@@H]1C | 4.22 µM (active)
O=C1CSC2(CCN(CCCN3c4ccccc4Sc4ccc(Cl)cc43)CC2)N1 | 8.41 µM (active)
NC(=O)C[C@@H](N)C(=O)O | inactive
CO[C@@]1(NC(=O)C2SC(=C(C(N)=O)C(=O)O)S2)C(=O)N2C(C(=O)O)=C(CSc3nnnn3C)CS[C@@H]21 (some centres not stated) | inactive
C#C[C@]1(O)CC[C@H]2[C@@H]3CCC4=CCCC[C@@H]4[C@H]3C(=C)C[C@@]21CC | 21.1 µM (active)
CCOc1ccc(N=Nc2ccc(N)cc2N)cc1 | 21.1 µM (active)
C=CC[C@@H]1/C=C(\C)C[C@H](C)C[C@H](OC)[C@H]2O[C@@](O)(C(=O)C(=O)N3CCCC[C@H]3C(=O)O[C@H](/C(C)=C/[C@@H]3CC[C@@H](O)[C@H](OC)C3)[C@H](C)[C@@H](O)CC1=O)[C@H](C)C[C@@H]2OC | 6.68 µM (active)
Nc1ncnc2c1ncn2[C@@H]1O[C@H](COP(=O)(O)OP(=O)(O)OP(=O)(O)O)[C@@H](O)[C@H]1O | inactive
CC(C)N1CCN(c2ccc(OC[C@H]3CO[C@](Cn4cncn4)(c4ccc(Cl)cc4Cl)O3)cc2)CC1 | 6.39 µM (active)
